Among the data in PubChem BioAssay AID861 (The Scripps Research Institute Molecular Screening Center, 2007) are inhibition values, retold here.

The whole screen tested about 200,000 compounds, of which about 360 (0.18%) were called active. Only a selection was taken, and actives are over-represented in it overall. Unmarked numbers belong to inactive results. No stated cut-off is given here; in the data, active means inhibition above about 25%; inactive means the rest.

Chain of Toll-like receptor 4 (Homo sapiens) + Myeloid differentiation primary response protein MyD88 (Homo sapiens) (O00206 whole entry, looked up): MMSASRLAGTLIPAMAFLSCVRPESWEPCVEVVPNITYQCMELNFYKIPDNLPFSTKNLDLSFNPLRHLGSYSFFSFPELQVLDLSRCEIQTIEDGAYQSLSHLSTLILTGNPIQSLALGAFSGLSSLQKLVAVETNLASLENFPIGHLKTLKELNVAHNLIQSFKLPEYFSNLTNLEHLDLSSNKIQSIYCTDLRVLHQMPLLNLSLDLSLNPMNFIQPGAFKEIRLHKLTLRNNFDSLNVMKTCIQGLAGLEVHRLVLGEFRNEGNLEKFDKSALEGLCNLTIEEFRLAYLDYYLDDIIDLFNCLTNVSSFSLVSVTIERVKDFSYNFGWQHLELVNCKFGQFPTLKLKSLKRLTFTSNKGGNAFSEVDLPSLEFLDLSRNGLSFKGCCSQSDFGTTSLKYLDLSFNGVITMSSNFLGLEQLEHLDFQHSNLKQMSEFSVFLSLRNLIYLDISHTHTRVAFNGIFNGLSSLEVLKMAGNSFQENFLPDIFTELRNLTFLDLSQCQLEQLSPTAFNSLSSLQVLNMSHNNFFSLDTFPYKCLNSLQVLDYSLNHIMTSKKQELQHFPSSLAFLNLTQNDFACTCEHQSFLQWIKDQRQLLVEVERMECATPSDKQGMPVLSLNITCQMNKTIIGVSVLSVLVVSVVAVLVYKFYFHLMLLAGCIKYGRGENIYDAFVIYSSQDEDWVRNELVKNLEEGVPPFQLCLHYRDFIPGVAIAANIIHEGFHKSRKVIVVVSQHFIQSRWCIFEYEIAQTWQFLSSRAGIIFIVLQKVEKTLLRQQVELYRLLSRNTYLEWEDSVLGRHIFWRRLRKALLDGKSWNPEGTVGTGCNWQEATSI
Chain of Toll-like receptor 4 (Homo sapiens) + Myeloid differentiation primary response protein MyD88 (Homo sapiens) (Q99836 whole entry, looked up): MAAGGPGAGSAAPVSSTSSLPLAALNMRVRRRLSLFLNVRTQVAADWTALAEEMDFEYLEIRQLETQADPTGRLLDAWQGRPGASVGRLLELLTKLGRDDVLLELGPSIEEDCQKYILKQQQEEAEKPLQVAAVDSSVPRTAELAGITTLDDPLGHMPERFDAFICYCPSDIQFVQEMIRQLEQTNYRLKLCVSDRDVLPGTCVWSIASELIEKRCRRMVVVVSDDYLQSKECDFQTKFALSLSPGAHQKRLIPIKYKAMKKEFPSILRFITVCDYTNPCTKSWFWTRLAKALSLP

This assay addresses Toll-like receptor 4 (Homo sapiens) + Myeloid differentiation primary response protein MyD88 (Homo sapiens) (UniProt O00206+Q99836). Nature of the assay: inhibitors of TLR4-MyD88 association in cells, primary screen, cell-based, HeLa CL3-4, BLA complementation, FRET ratio (AID 861).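 Further: 0% = vehicle and 100% = reference inhibitor.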 The conditions noted are these: HeLa CL3-4 TLR4/MyD88 BLA complementation, at 8.4 µM, active compounds read high.
In general, inhibition refers to the drop in the measured response relative to a control, in per cent. Take `Cn1nnnc1-c1cc(Cl)cc(Cl)c1`: the inhibition is -10.5%.

Consider `CC(=O)C1C(c2ccc(Cl)cc2)c2c(n[nH]c2C)CC1(C)O` (configuration not stated), for which the inhibition was -3.07%.

For the compound `CCn1c2ccccc2c2cc(NC(=O)C/C(C)=N/NC(=O)c3ccccc3N)ccc21`, the inhibition is -6.09%.

As for `COc1ccc(-c2oc3ncn(Cc4ccco4)c(=N)c3c2-c2ccc(OC)cc2)cc1`, the inhibition is -4.97%.

`S=c1[nH]nc(-c2ccccc2)n1/N=C/c1c[nH]c2ccccc12`: the inhibition is -1.22%.

In the case of `COc1ccc(C2OCC3(CO2)SC(=O)NC3=O)cc1OC` (configuration not stated), the inhibition is 6.58%.

In the case of `COc1cc(OC)c(C(=O)Nc2ccccc2-c2ccccc2)cc1OC`, the inhibition was -14%.

As for `CN(CCC1CCOCC1)Cc1cn[nH]c1-c1ccc(-c2ccccc2)cc1`, the inhibition is -6.36%.

With `O=C1NC(=O)C2C1C(c1ccc([N+](=O)[O-])cc1)=NN2Cc1ccccc1` (configuration not stated), the inhibition was 44.1% (active).

Take `O=C(CSc1nnc(Nc2ccccc2)s1)Nc1cccnc1Cl`: the inhibition is -6.41%.

On to `O=C(Nc1ccc(Br)cn1)c1ccc([N+](=O)[O-])cc1Cl`, for which the inhibition is 0.87%.

Turning to `COc1ccc2cc(CCl)c(Cl)nc2c1`, the inhibition is 2.67%.

With `CCCCN(C(=O)COc1ccc(NC(C)=O)cc1)C1CCS(=O)(=O)C1` (configuration not stated), the inhibition is 5.19%.

With `COc1ccccc1-c1nc(SC)n[nH]1`, the inhibition was -2.94%.

For `O=C(NC1CC1)C1CCCN(C(=O)NC2CCCCC2)C1` (configuration not stated), the inhibition was 5.9%.

As for `Cc1cccc(COc2ccccc2/C=N/Nc2ccc([N+](=O)[O-])cc2)c1`, the inhibition is 28.7% (active).

Regarding `CS(=O)(=O)N(Cc1ccccc1Cl)c1ccc(C(=O)NCc2cccnc2)cc1`, the inhibition is -15.2%.

In the case of `O=C(CN1CCCCC1)Nc1ccccc1Cl`, the inhibition is -3.05%.

Consider `Cc1[nH]c2ccccc2c1/C=N\NC(=O)Cn1nnc(-c2ccccc2)n1`, for which the inhibition is -5.01%.

`Cc1nc(N=C(N)N)nc2c(C)cccc12`: the inhibition was -6.85%.

Turning to `CSCCC(NS(=O)(=O)c1ccc2c(c1)oc(=O)n2C)C(=O)NC1CCCc2ccccc21` (configuration not stated), the inhibition was 7.47%.

For the compound `Cc1ccc(NC(=O)c2cc([N+](=O)[O-])ccc2Cl)c(O)c1`, the inhibition was -13.5%.

In the case of `O=C1CC(c2ccccc2)=NN1c1ccc([N+](=O)[O-])cc1`, the inhibition was 7.06%.

Take `CC(=O)Nc1ccc(NC(=O)COc2ccc(S(=O)(=O)NC(C)c3ccccc3)cc2)cc1` (configuration not stated): the inhibition is -6.49%.

For `COc1ccc(-c2onc(C)c2-c2ccc3c(c2)OCCO3)c(O)c1`, the inhibition is 1.48%.

Take `CCOC(=O)c1[nH]cnc1C(=O)Nc1ccccc1C`: the inhibition was 4.26%.

For `COc1cccc(NCCC(=O)c2cccc([N+](=O)[O-])c2)c1`, the inhibition was 9.38%.

On to `Nc1cc(C(F)(F)F)ccc1N1CCOCC1`, for which the inhibition was 2.5%.

`Cc1cc(C)c2c(n1)sc1c(=O)n(-c3ccccc3)c(=O)[nH]c12`: the inhibition was 13.9%.

For the compound `CC(=O)Nc1ccc(CN2CCN(Cc3ccc(F)c(F)c3)C(CCO)C2)cc1` (configuration not stated), the inhibition was -0.85%.

On to `CCN(CC)c1ccc2c(Nc3ccccc3)c(C=O)c(=O)oc2c1`, for which the inhibition is 6.79%.

Turning to `CCc1ccc2c(c1)C1(NN=C(c3ccccc3)S1)C(=O)N2` (configuration not stated), the inhibition was 25.3% (active).

Turning to `O=C(/C=C/c1ccc(F)cc1)Nc1cccc(S(=O)(=O)Nc2cccc(C(F)(F)F)c2)c1`, the inhibition was -0.34%.

`Fc1cccc2ncnc(OCc3ccccc3)c12`: the inhibition is -8.75%.

As to `CC(=O)c1ccc(N=C2SCCCN2C(=O)C2CCCCC2)cc1`, the inhibition was 0.78%.

On to `Cn1cccc1C(C#N)c1ccccc1C#N` (configuration not stated), for which the inhibition is 2.41%.

Take `COc1ccc(S(=O)(=O)N2CN(CCc3ccc(OC)c(OC)c3)c3nc4ccccc4nc32)cc1`: the inhibition is 3.83%.

For `O=C(O)c1ccc2c(c1)C(=O)N(c1ccc(/C=C/C(=O)c3ccccc3)cc1)C2=O`, the inhibition was -0.8%.

With `Cc1cc(C)c[n+](-c2nc3ccccc3nc2[N-]S(=O)(=O)c2cccs2)c1`, the inhibition was -9.34%.

As for `CCCCCCOc1ccc(OC(=O)c2cccnc2)cc1`, the inhibition is -5.46%.

Regarding `CCC(C)(C)NC(=O)C(c1ccccn1)N(C(=O)c1csnn1)c1ccccc1` (configuration not stated), the inhibition is 2%.

Consider `O=C(COC(=O)c1cc(-c2cccs2)nn1-c1ccccc1)Nc1cc([N+](=O)[O-])ccc1Cl`, for which the inhibition was 7.72%.

With `CC1=NN(c2ccccc2)C(=O)C1C(=O)c1ccc([N+](=O)[O-])cc1` (configuration not stated), the inhibition is 1.28%.

In the case of `COc1ccc(/C=C2/C(=O)OCc3cc(OC)c(OC)cc32)c(OC)c1`, the inhibition was -8.99%.

Take `COc1cc(OC)cc(-c2nnc(N(C)C(=O)c3ccncc3)s2)c1`: the inhibition is 11.3%.

`CC1(c2ccccc2)CC(C)(C)N(C(=O)c2cc([N+](=O)[O-])cc([N+](=O)[O-])c2)c2ccccc21` (configuration not stated): the inhibition was -16.2%.

Regarding `CC(=O)Nc1ccc(S(=O)(=O)NC(C)C(=O)OCC(=O)NC2CCCC2)cc1` (configuration not stated), the inhibition was -2.35%.

In the case of `Cc1cccc2cc(CN(Cc3cccs3)C(=S)NCc3ccco3)c(=O)[nH]c12`, the inhibition was 6.03%.

On to `Cc1nnc(-c2ccc(Oc3ccc(C)c(C)c3)c([N+](=O)[O-])c2)o1`, for which the inhibition was 2.54%.

Regarding `O=C(/C=C/c1ccc(N2CCOCC2)cc1)c1ccccc1`, the inhibition is 27.9% (active).

As for `CCCn1nnc(NC(=O)COc2ccc(CC)cc2)n1`, the inhibition was 9.27%.

`CCN(CC(=O)NC1CCS(=O)(=O)C1)S(=O)(=O)c1ccccc1` (configuration not stated): the inhibition is 1.44%.

Turning to `COc1ccc(NC(=S)NCC2CCN(c3ccc(OC)cc3)C2)cc1` (configuration not stated), the inhibition is -0.81%.

For the compound `CCOc1ccc(-c2n[nH]c(=S)n2/N=C/c2cc3c(cc2[N+](=O)[O-])OCO3)cc1`, the inhibition was -2.5%.

Consider `COCCCNC(=O)C1CCC(CNS(=O)(=O)c2ccc(OC)cc2)CC1` (configuration not stated), for which the inhibition was 3.23%.

For the compound `CN(C)CCCCCN(C)Cc1cc2ccccc2o1`, the inhibition was 6.13%.

Turning to `Cc1nc(Cl)c2oc3ccccc3c2n1`, the inhibition was 35.2% (active).

`COc1cc(C(=S)NCc2ccccc2)cc(Br)c1O`: the inhibition is -2.71%.

Regarding `Cc1cc(C)cc(OCC(=O)NCc2cc(C)nc3ccccc23)c1`, the inhibition is 8.6%.

Turning to `CCOC(=O)CSc1nc(C)cc2c1C(=O)OC2`, the inhibition was 8.27%.

Regarding `Cn1cnnc1SCC(=O)Nc1ccc(N2CCOCC2)cc1`, the inhibition was -8.28%.

`CCN(CC)S(=O)(=O)c1cc([N+](=O)[O-])ccc1N=Nc1c(O)n(C)c2ccccc12`: the inhibition was 6.59%.

As to `N/C(=N/O)c1cccn1Cc1ccccc1[N+](=O)[O-]`, the inhibition was -3.45%.

With `Cc1nn(C)c(C)c1CN(C(=O)CCc1nnc(Cc2c[nH]c3ccccc23)o1)C(C)C`, the inhibition was -4.71%.

Consider `COC(=O)C1=NN(c2ccccc2)C2C(=O)N(c3ccccc3OC)C(=O)C12` (configuration not stated), for which the inhibition was 0.17%.

Take `CC(C)c1csc(CN2CCC(CO)(Cc3ccccc3)CC2)n1`: the inhibition was -3.76%.

On to `Cc1cccc(C(=O)Nc2ccccc2C(=O)NCc2cccnc2)c1`, for which the inhibition was -0.85%.

With `CC12CN(NC(=O)c3ccc(Cl)cc3)C3(C#N)CC1CCC23C` (configuration not stated), the inhibition was 1.1%.

For `CCc1cccc(NC(=O)CCC(=O)O)c1`, the inhibition was -11%.

As for `Cc1ccccc1OCCOc1ccc([N+](=O)[O-])cc1/C=N/n1cnnc1`, the inhibition was -17.5%.

For `CCc1cccc(CC)c1NC(=O)COc1ccccc1C(=O)c1cc(C#N)c(=O)n(C2CCCCC2)c1`, the inhibition was -16.2%.

For the compound `COCCCNC(=S)NNC(=O)C(O)(c1ccccc1)c1ccccc1`, the inhibition was 1.88%.

Turning to `CCOc1cc(NC(=S)NCc2ccco2)c(OCC)cc1NC(=O)c1ccco1`, the inhibition was -15.2%.

Regarding `O=C(Nc1ccccc1Cc1ccccc1)c1ccc2c(c1)SC1=NS(=O)(=O)CCN12`, the inhibition was 14.2%.

On to `C=CCN1C(=O)C(O)(CC(=O)c2ccccn2)c2ccccc21` (configuration not stated), for which the inhibition was 0.55%.

Take `CCOc1ccc(NC(=O)CN(C)CC(=O)NC(C)c2ccccc2)cc1OCC` (configuration not stated): the inhibition was -3.92%.

Regarding `O=C(NCc1ccco1)c1ccc(NS(=O)(=O)c2cccc([N+](=O)[O-])c2)cc1`, the inhibition is 11.7%.

Turning to `CC1CCN(c2ccc([N+](=O)[O-])cc2C(N)=O)CC1`, the inhibition was 12.4%.

With `COc1cc(NC(=O)COC(=O)c2cnc(C)cn2)c(C)cc1[N+](=O)[O-]`, the inhibition is 0.72%.

For `Cc1cccc(C)c1NC(=O)C1CCCN1C(=O)OC(C)(C)C` (configuration not stated), the inhibition was -1.58%.

In the case of `COc1ccccc1N1N=C(c2cccs2)CC1c1ccccc1` (configuration not stated), the inhibition is 44.4% (active).

Regarding `Nc1nc(SCC(=O)NCCN2CCOCC2)nc2sc3c(c12)CCC3`, the inhibition is 4.71%.

Regarding `CCC1C(=O)c2ccccc2N(C)C1=O` (configuration not stated), the inhibition was 3.79%.

For `CCN(CC)CCn1c(/N=C/c2cc(Br)ccc2O)nc2ccccc21`, the inhibition is 7.14%.

In the case of `CN(C)CCCN1C(=O)CSC1c1ccc([N+](=O)[O-])cc1` (configuration not stated), the inhibition was 2.09%.

For `CN(C)c1ccc(C=NCCc2ccc(S(N)(=O)=O)cc2)cc1`, the inhibition was -10.3%.

Turning to `COc1ccc(-c2[nH]ncc2/C=N/NC(=O)c2cc(Br)ccc2O)c(OC)c1`, the inhibition is -5.73%.

Turning to `COC(=O)c1cc(C)sc1NC(=O)CC1Nc2ccccc2NC1=O` (configuration not stated), the inhibition is 5%.

With `Cc1cc(C)n(CCNCc2c(C(=O)N3C[C@@H](C)O[C@@H](C)C3)nc3ccc(Cl)cn23)n1`, the inhibition is -4.55%.

Regarding `CCC(=O)NC(=Nc1nc2ccccc2s1)NC(=O)CC`, the inhibition is -5.21%.

Consider `O=c1c2cc3c(=O)n(CC4CCCO4)c(=O)c3cc2c(=O)n1CC1CCCO1` (configuration not stated), for which the inhibition is 0.88%.

For the compound `CCN1CCC2(CCN(Cc3cn[nH]c3-c3ccc(OC)c(F)c3)C2)C1` (configuration not stated), the inhibition was -1.36%.

Regarding `Cc1c(Cl)cccc1NC(=S)N(Cc1ccccc1)Cc1cccnc1`, the inhibition was 1.23%.

With `C=C(C)C1CC=C(C)/C(=N\NC(=O)CNc2ccccc2OC)C1` (configuration not stated), the inhibition is 3.79%.

Regarding `COc1cc(NC(=S)N2CCCC(C)C2)cc(OC)c1OC` (configuration not stated), the inhibition is 6.42%.

Consider `C=C1c2cc(CC)ccc2NC(=O)N1c1ccc(C)cc1`, for which the inhibition was 1.66%.

As to `COc1ccc(Cc2nnc(N/N=C/c3ccccc3O)[nH]c2=O)cc1OC`, the inhibition was -8.91%.
